# Compound activity from PubChem.
# Vif inh: inhibitors of HIV Vif | inhibition, % at 7.49 µM | HEK293T cells, Vif self-association by quenched fluorescence, imaging, 24 h | 0.35% of 340,000 active | AID 602346; in the data active means inhibition above about 50%, passing the limit was not always enough
# ARNT-TACC3 inh: ARNT/TACC3 interaction disruption. Q9Y6A5. AlphaScreen His-ARNT PAS-B/GST-TACC3 binding, luminescence; TACC3 fragment carries E629A point mutation. inhibition, % at 9.99 µM. 0.66% of 390,000 active;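 active means mean inhibition of replicates at least 50% and at least half of replicates each reaching 50%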;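 further: 0% = complete ARNT plus TACC3 wells and 100% = ARNT alone without TACC3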
# H9c2 protect: protects H9c2 cardiomyocytes from peroxide injury | AID 588492 | protection from H2O2 cell death, % at 20 µM | H2O2 injury protection, ATPLite, 2 h | 0.63% of 360,000 active;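 active means compounds giving at least 50% protection of heart cells from peroxide-induced death in the single-dose screen, raw or plate-pattern-corrected value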;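 further: 0% = DMSO wells with peroxide and 100% = DMSO wells without peroxide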
# aDG glyco act: alpha-DG glycosylation activation | 0.22% of 360,000 active | AID 624168 | activation, % at 10 µM | Pro5-aDG cells, alpha-DG glycosylation AlphaScreen (IIH6); 0% Pro5, 100% B10-LARGE cell signal;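 active means activation of at least 8% versus controls, or a plate z-score of at least 8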;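 further: Pro5 are CHO cells carrying HIG-tagged alpha-DG that lacks glycosylation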
# Glyco luc inh: blocks N-linked glycosylation in D54 reporter cells | AID 588692 | reporter increase, % at 12.5 µM | D54 ERlucT glycosylation luciferase reporter, 24 h; percent of 100 nM tunicamycin response | 0.23% of 360,000 active;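 active means mean luciferase reporter signal, scaled so untreated is 0 and the glycosylation-blocking control 100, at or above a set limit in every replicate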;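 further: luciferase carries N-glycosylation sites so blocking glycosylation raises the light; 0% = median of neutral control wells and 100% = median of 100 nM tunicamycin wells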
# ARNT Alpha ctr: AlphaScreen artifact in ARNT/TACC3 counter-screen. shares compounds with ARNT-TACC3 inh. His-ARNT PASB-GST AlphaScreen artifact counter-screen, luminescence. AC50, µM (top dose mostly 68 µM), without a hit: at the top dose activity change, negative = signal decrease. 50% of 1,200 active;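 active means every separate test run was called active for a drop in luminescence, with AC50 within twice the top valid dose, actives reach about 71 µM in these data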
# * marks the source's active call; other numbers are inactive results; · = not tested or not shown; [ ] = another dose, or the depositor's remark. In the library only some 1.7% were active in any assay of this set; here they are far more common.
SMILES,Vif inh,ARNT-TACC3 inh,H9c2 protect,aDG glyco act,Glyco luc inh,ARNT Alpha ctr
CCN1CCN(c2ccc(NC(=O)c3cccc(S(=O)(=O)N4CCCC4)c3)cc2)CC1,25.4,56.2*,-3.3,0.0,1.1,-4.1%
COc1ccc(C(C#N)N2N=C(c3ccccc3)CC2c2ccccc2)cc1OC (configuration not stated),1.2,-5.1,7.6,-0.2,-1.4,·
CC(=O)c1c(C)[nH]c(C(=O)OCc2cccc(C)c2)c1C,-9.2,·,-16.7,1.7,-0.6,·
O=C(C[C@H]1C[C@@H]2c3cc(NC(=O)Nc4ccccc4)ccc3O[C@@H]2[C@H](CO)O1)NCCN1CCCCC1,·,4.0,·,·,·,·
COc1cc(-c2cc3nc(NCCc4ccc(S(N)(=O)=O)cc4)ccn3n2)cc(OC)c1OC,1.2,·,85.8*,-0.5,12.8,·
CC12C(=O)N(c3nccs3)C(=O)C1(C)C1CCC2O1 (configuration not stated),-4.7,·,5.2,1.9,1.0,·
CCOC(=O)c1cc2sccc2n1CC(=O)N1c2ccccc2CC1C (configuration not stated),2.4,-3.5,11.1,0.1,376.6*,·
COC(=O)C(CC#Cc1ccc2c(c1)[C@]1(C(=O)N2)[C@H](c2ccc(OCCO)cc2)N2[C@H](c3ccccc3)[C@H](c3ccccc3)OC(=O)[C@H]2[C@@H]1C(=O)N1CCCCCCC1)C(=O)OC,·,63.3*,·,·,·,-33.8%[38 µM]
C=C1c2cccc(O)c2C(=O)C2C(=O)[C@]3(O)C(=O)C(C(N)=O)C(=O)[C@@H](N(C)C)[C@@H]3[C@@H](O)[C@H]12 (some centres not stated),1.2,54.3*,-2.9,0.0,2.1,-18.6%
CCO/C=C1/C(=O)N(Cc2ccccc2)C(=O)c2ccccc21,-5.7,25.4*,-0.4,-0.1,1.9,0.0%
Cc1ccc(S(=O)(=O)NCc2ccc(C(=O)N3CCN(c4ccccn4)CC3)cc2)cc1,-3.0,·,15.8,0.4,-1.0,·
COc1ccc(NC(=O)Nc2ccc3c(c2)C(=O)N([C@@H](C)CO)C[C@H](C)[C@H](CN(C)C(=O)CCCN(C)C)OCCCC[C@H](C)O3)cc1,·,1.0,·,·,·,·
O=C(Nc1nnc(C2CC2)o1)c1ccc(S(=O)(=O)N2CCCCC2)cc1,3.9,50.7*,16.7,-0.2,0.6,-38.5%
COc1cc2c[n+](C)c3c4ccccc4ccc3c2cc1OC,-8.1,8.1,-4.0,-0.2,33.9*,·
COC(=O)c1c(N)n(-c2ccc(NC(C)=O)cc2)c2nc3ccccc3nc12,-3.9,13.8*,34.1,-0.1,5.4,-18.3%
C=CCOc1ccc(C2NC(=O)c3ccccc3O2)cc1OCC (configuration not stated),-0.9,-0.6,-1.4,-0.1,1.8,·
C[C@@H]1CN([C@@H](C)CO)S(=O)(=O)c2ccc(-c3ccncc3)cc2O[C@@H]1CN(C)S(=O)(=O)c1ccccc1F,·,2.0,·,·,·,·
COc1cc2c(cc1OC)-c1cc(NC3CCCCC3)nc(=O)n1CC2,-13.3,46.2*,11.1,-0.3,-1.2,·
CCOC(=O)/C(=N/Nc1ccccc1OC)N1CCCc2ccccc21,3.9,33.9*,-8.3,-0.1,-2.0,44.2µM*
O=[N+]([O-])c1cc(-c2csc(NCCc3nc4cc(C(F)(F)F)ccc4n3CCCO)n2)ccc1Cl,-3.5,-1.6,-12.3,-0.2,6.0,·
Cc1cc(C)c(NC(=O)COC(=O)c2cccc3c2C(=O)c2ccccc2C3=O)c(C)c1,-4.0,2.4,-4.3,1.0,1.5,·
CN1c2ccc(C#Cc3cccnc3)cc2[C@@H]2[C@@H](CCN2S(=O)(=O)c2cccc(F)c2)[C@H]1CO,·,-6.6,·,·,·,·
CO[C@H]1CN(C)C(=O)c2cc(NC(=O)Cc3ccccc3)ccc2OC[C@@H](C)N(C(=O)c2ccccc2F)C[C@H]1C,·,-3.5,·,·,·,·
C[C@H]1c2cccc(O)c2C(O)=C2C(=O)[C@]3(O)C(O)=C(C(N)=O)C(=O)[C@@H](N(C)C)C3[C@@H](O)C21 (some centres not stated),6.6,36.4*,-4.0,0.2,-2.3,-9.8%
COc1ccc(NC(=O)N[C@@H]2CC[C@H](CCn3cc(-c4ccccn4)nn3)O[C@H]2CO)cc1,·,59.4*,·,·,·,50.1µM*
C[C@@H]1CN([C@@H](C)CO)S(=O)(=O)c2ccc(C#CCN(C)C)cc2O[C@@H]1CN(C)S(C)(=O)=O,·,0.2,·,·,·,·
O=C(N[C@@H]1CC[C@H](CCn2cc(-c3ccccn3)nn2)O[C@@H]1CO)c1cccnc1,·,89.0*,·,·,·,33.5µM*
